Screening results deposited in PubChem by several laboratories.
Most compounds without a hit are left out; they make up all but 5.4% or so of the library.
Beta apoptosis: inhibitors of cytokine-induced beta cell apoptosis, primary screen, luminescence. protection from apoptosis, % (concentration not given with the values). 300,000 tested, 0.8% active. AID 435005, 2010. INS-1E cytokine-induced death, ATP luminescence, 48 h; percent of positive-control rescue, neutral wells zero;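 active = Every replicate reaches about 75%, or at least half do and their mean reaches it too, limit read from the data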;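 also: 0% = cytokine-treated negative control wells and 100% = positive control rescue; higher means more ATP so stronger rescue from cytokine killing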
Calb FLC: C. albicans growth inhibition with fluconazole, primary screen, CaCi-2 strain, Alamar Blue fluorescence; C. albicans CaCi-2 (fluconazole-resistant clinical isolate) + fluconazole, 48 h; growth inhibition, % (concentration not given with the values); 300,000 tested, 0.57% active;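 active = growth inhibition above about 58% in most replicates, limit read from the data, passing the limit was not always enough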;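 also: all wells also contain fluconazole at 8 µg/ml as a sub-toxic cotreatment; 0% = median of DMSO wells and 100% = median of geldanamycin control wells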
CSC inhib: cancer stem cell viability inhibitors, primary screen, luminescence; cancer stem cell-like cells viability; inhibition, % at 7.5 µM; 300,000 tested, 1.1% active; AID 2717, 2010; in the data active = inhibition above about 75%; tested in HMLE shEcad cells
Mdm2-MdmX inh: inhibitors of human Mdm2-MdmX association, primary screen, cell-based, luminescence, split luciferase, SaOS-2, uHTS. Protein Mdm4 (Homo sapiens) + E3 ubiquitin-protein ligase Mdm2 (Homo sapiens), …. inhibition, % at 8 µM. AID 485346, 2010. SaOS-2 split-luciferase Mdm2/MdmX complementation. 330,000 tested, 3% active;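 active = inhibition of at least 50% at 8 µM in the primary screen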
MPTP block: mitochondrial permeability transition pore inhibitors, primary screen, biochemical, isolated mouse mitochondria, absorbance. Ca2+ swelling absorbance, 30 min. inhibition, % at 10 µM. 360,000 tested, 1.4% active;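 active = inhibition of 50% or more, scaled per plate between neutral and stimulator controls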;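 also: 0% = DMSO wells given calcium and 100% = 1 mM EGTA wells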
SKKanGAS inh: S. pyogenes SKKanGAS growth inhibitors in kanamycin, primary screen, streptokinase expression inhibitor project, SKKanGAS strain, BacTiter-Glo luminescence. 6 h. inhibition, % at 7.5 µM. 300,000 tested, 1.3% active;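 active = mean replicate score, as percent of positive control median, at least 50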;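 also: strain carries kanamycin resistance gene driven by streptokinase promoter and grows in 40 µg/ml kanamycin; loss of luminescence reflects streptokinase promoter inhibition or plain growth inhibition; 0% = median of DMSO wells and 100% = positive control at its reference dose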
Mdm2-MdmX conf: Mdm2-MdmX complex disruptors, retested hits, confirmation, luminescence, single concentration; shares compounds with Mdm2-MdmX inh; Mdm2-MdmX binding, luminescent assay; inhibition, % at 8 µM; 10,000 tested, 55% active; in the data active = inhibition above about 40%
Full FLuc ctr: full-length luciferase signal inhibition, confirmation, counter-screen for Mdm2/MdmX interaction inhibitor project, cell-based, single concentration, SaOS-2. inhibition, % at 8 µM. AID 504607, 2011. 6,200 tested, 77% active. SaOS-2 full-length luciferase counterscreen, luminescence. shares compounds with Mdm2-MdmX inh;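 active = mean inhibition at 8 µM reaching about 37%, which flags the compound as non-specific, limit read from the data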;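 also: p53-null SaOS-2 cells with luciferase driven by a doxycycline-inducible promoter; compound on cells about two nights before reading with doxycycline added after day one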
The depositor's hits bear a star; ? = inconclusive; / = no result given.

SMILES	Beta apoptosis	Calb FLC	CSC inhib	Mdm2-MdmX inh	MPTP block	SKKanGAS inh	Mdm2-MdmX conf	Full FLuc ctr
COCCN=c1scc(-c2cc(OC)c(OC)c(OC)c2)n1/N=C/c1c(C)[nH]c2ccccc12	4	22	115*	59*	4	18	19	/
Cc1ccc2oc(-c3ccc(NC(=O)CC(C)C)cc3)nc2c1	6	-9	8	-54	6	-2	/	/
CN(C)c1ccc(C(C(=O)NC2CCCCC2)N(Cc2ccco2)C(=O)c2snc(C(N)=O)c2N)cc1 (stereo unspecified)	3	-2	10	51*	-2	4	37	92*
CCc1cc(CNC(=O)C2CCC(=O)N(CCc3ccc(OC)cc3)C2)on1 (stereo unspecified)	-2	-3	-10	-3	0	-1	/	/
COCC1CCN(C(=O)c2cc(COc3ccc4c(c3)CCCC4)on2)C1 (stereo unspecified)	-3	-1	10	11	0	-10	/	/
Cc1nnc(NC(=O)CSc2nnc(C)c(=O)n2N)s1	-3	3	7	11	0	-2	/	/
Cc1cccc(C)c1C(O)c1ncc(-c2cccc3ccccc23)[nH]1 (stereo unspecified)	/	/	/	/	0	/	/	/
COc1ccc(CNCCC(c2ccccc2)c2ccc3c(c2)OCO3)cc1 (stereo unspecified)	85*	22	23	67*	7	-5	31	/
Oc1c(C(c2ccccc2Cl)N2CCCC2)ccc2cccnc12 (stereo unspecified)	92*	105*	-8	69*	2	76*	63*	31
CCOc1ccccc1-n1c(=S)sc2c(=O)n(-c3ccc(F)cc3)c(SCC(=O)O)nc21	/	8	/	3	0	-4	/	/
COC(=O)c1ccccc1OC(=O)c1cccnc1	-2	-1	-13	-13	-2	-2	/	/
COc1ccccc1CNC(=O)c1nn(-c2ccc(C)cc2)c(=O)c2c1c1ccccc1n2C	11	-1	0	79*	1	12	21	/
COc1ccc(-c2csc(NC(=S)NC(=O)/C=C/c3ccccc3)n2)cc1Br	-6	-2	23	55*	/	-13	4	/
CCc1c(C)c2c(C)nn(-c3ccccc3)c2oc1=O	2	1	5	15	1	24	/	/
CC(NC(=O)COC(=O)C1(C)CC1(Cl)Cl)c1ccccc1 (stereo unspecified)	4	/	0	30	-2	/	/	/
CCOC(=O)c1cn(-c2ccc(F)c(F)c2)c2c(F)c(F)c(F)c(F)c2c1=O	/	-15	/	/	/	-21	/	/
CS(=O)(=O)N(CC(=O)Nc1ccc(CC#N)cc1)c1ccc(C23CC4CC(CC(C4)C2)C3)cc1	88*	11	38	64*	6	25	-5	/
O=C(c1cc(-c2ccc(Br)cc2)nc2ccccc12)N1CCN(c2ccccc2O)CC1	-2	0	/	56*	1	59*	30	/
CC(=O)NC(CCS(C)(=O)=O)C(=O)Nc1cc(C)ccc1C (stereo unspecified)	-10	-2	-15	-4	1	5	/	/
CN(C)S(=O)(=O)c1ccc(NC(=S)NC(=O)C2CCC2)cc1	0	3	-7	26	1	16	/	/
CCOc1cc(CNCCO)cc(Br)c1OCc1ccc(Cl)cc1Cl	31	-3	148*	100*	-2	14	50*	26
CC1CCCN(c2ccc([N+](=O)[O-])cc2C(=O)c2ccccc2)C1 (stereo unspecified)	45	13	57	65*	4	-8	55*	99*
O=C(/C=C/c1ccccc1Cl)c1ccc(O)cc1	-3	4	25	55*	0	0	12	/
Cc1ccc(-n2c(SCC(=O)NCc3ccco3)nc3sc4c(c3c2=O)CC(C)(C)SC4)cc1	0	5	-13	13	1	0	/	/
COc1ccc(NS(=O)(=O)c2cc(NC(=O)c3cc(F)c(F)c(F)c3F)ccc2N2CCCC2)cc1	0	-11	43	61*	1	12	30	/
SMILES	Beta apoptosis	Calb FLC	CSC inhib	Mdm2-MdmX inh	MPTP block	SKKanGAS inh	Mdm2-MdmX conf	Full FLuc ctr
O=C1C(=O)N(c2nccs2)C(c2ccccc2F)/C1=C(\O)c1ccc2c(c1)OCCO2 (stereo unspecified)	-7	-2	24	71*	-1	21	68*	37*
CCOc1ccc(Oc2cc(NC(=O)c3ccco3)cc([N+](=O)[O-])c2)cc1	8	/	18	/	24	/	/	/
CCOC(=O)c1c(CN2CCN(C)CC2)n(-c2ccccc2)c2cc(Br)c(O)cc12	-6	-4	22	61*	-1	-11	46*	39*
COc1ccc2c(c1)C(=O)C(=O)N2	/	10	-10	-32	0	-1	/	/
COc1ccc(NC(=O)Cc2ccc(C)cc2)c([N+](=O)[O-])c1	-3	-21	-7	/	1	-6	/	/
CCOc1ccccc1NC(=O)c1cc(C(=O)c2cc(Br)ccc2O)coc1=N	2	0	-5	55*	44	/	60*	69*
CCCCn1c(=O)[nH]c(=O)c2c1nc(-c1ccc(-c3ccccc3Br)o1)n2CCOC	-2	0	6	53*	1	15	6	/
COc1cc(CNc2ccccc2Oc2cc(=O)n(C)c(=O)n2C)cc(OC)c1OC	0	-7	5	6	-1	-6	/	/
Nc1c(Cl)cc(C(=O)NC2CC2)cc1Cl	/	/	/	/	0	/	/	/
CC(C)(C)OC(=O)N1CCC(NC(=O)c2[nH]cnc2C(=O)Nc2ccc(Cl)cc2)CC1	-8	/	89*	52*	-1	/	53*	53*
CCc1ccc(-c2nc(CN3CCC(C(=O)N4CCN(c5ccccc5)CC4)CC3)c(C)o2)cc1	12	?	13	53*	3	-9	40*	86*
COc1cc(CNC(C)c2ccccc2)c(Br)cc1OCC(N)=O (stereo unspecified)	5	-11	8	-23	-1	3	/	/
COc1ccc(Nc2ncnc3sccc23)cc1OC	-3	/	-4	21	0	5	/	/
